Sfp PPTase inh: qHTS Assay for Inhibitors of Bacillus subtilis Sfp phosphopantetheinyl transferase (PPTase); 310,000 tested, 3.5% active; Biochemical Sfp PPTase activity, qHTS; AID 1490, 2009; Potency, µM, most hits filed as inhibitors; 4'-phosphopantetheinyl transferase ffp (Bacillus subtilis), Q9F4F7;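 further: the enzyme is Sfp with the accession as filed and its product quenches rhodamine fluorescence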
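Buffer: 50 mM Hepes-Na pH 7.6, 10 mM MgCl2, 0.01% Nonidet P-40, 0.01% BSA. Enzyme 15 nM, pre-exposed to compound 15 min; substrates then added and fluorescence change tracked over 30 min.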
ALDH1A1 inh: qHTS Assay for Inhibitors of Aldehyde Dehydrogenase 1 (ALDH1A1) | Aldehyde dehydrogenase 1A1 (Homo sapiens), P00352 | Purified ALDH1A1, NADH fluorescence, propionaldehyde substrate | Potency, µM (doses to about 75.3 µM), hits mostly inhibitors | 220,000 tested, 7.3% active; active means well fitted inhibition curve with a large enough effect, not every such curve was filed as active; inconclusive means small, poorly fitted or top-dose-only effect, or another doubt; inactive means no such curve, though single readings can be large or run the other way
Target sequence (P00352 whole entry, looked up): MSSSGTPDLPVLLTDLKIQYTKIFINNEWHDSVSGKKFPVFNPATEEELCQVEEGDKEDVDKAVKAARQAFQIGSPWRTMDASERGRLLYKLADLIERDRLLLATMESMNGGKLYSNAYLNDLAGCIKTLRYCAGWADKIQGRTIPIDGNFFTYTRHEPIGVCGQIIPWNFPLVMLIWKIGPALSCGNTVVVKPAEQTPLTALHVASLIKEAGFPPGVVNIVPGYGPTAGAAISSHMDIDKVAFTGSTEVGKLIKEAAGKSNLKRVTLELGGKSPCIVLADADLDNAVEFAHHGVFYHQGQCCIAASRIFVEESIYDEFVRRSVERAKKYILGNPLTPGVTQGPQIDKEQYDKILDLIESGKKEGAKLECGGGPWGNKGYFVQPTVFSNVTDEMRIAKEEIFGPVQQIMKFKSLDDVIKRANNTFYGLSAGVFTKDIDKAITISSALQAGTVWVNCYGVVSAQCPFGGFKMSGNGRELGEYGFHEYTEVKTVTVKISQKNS
miR-21 reporter: qHTS Assay for Modulators of miRNAs and/orActivators of miR-21. HeLa miR-21 FLuc reporter, luciferase, 48 h. Potency, µM (series often up to 38.3 µM), most hits filed as activators. 340,000 tested, under 10 active. AID 2288, 2010;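 further: miR-21 action dims this reporter so a rising signal means less miR-21 action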
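HeLa cells stably expressing CMV-driven firefly luciferase with a downstream miR-21 binding sequence, endogenously expressing miR-21, were treated with titrations (up to about 40uM final) for 48 hours at 37 degree Celsius. Luciferase luminescence was read after lysis.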
LMNA splice mod: qHTS Assay for Modulators of Lamin A Splicing; HeLa LMNA splicing GFP/RFP minigene ratio, 48 h; Potency, µM (doses to about 46.1 µM), actives largely listed as inhibitors; 200,000 tested, 0.01% active; active means well fitted inhibition curve with a large enough effect in the signal ratio, with a control signal flat, not every such curve was filed as active; inconclusive means small, poorly fitted or top-dose-only effect, or effect the other way, or a change in a side signal; the % refers to the signal ratio
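S3 HeLa cells stably expressing lamin A-EGFP splicing minigene plus DsRed2, 600 cells/well, 48 h compound exposure at 37C. Laser-scanning cytometry; analysed as GFP (500-530 nm)/RFP (575-640 nm) total intensity ratio; 0.5% DMSO vehicle.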
KDM4E inh: qHTS Assay for Inhibitors of Human Jumonji Domain Containing 2E (JMJD2E); Lysine-specific demethylase 4E (Homo sapiens), B2RXH2; JMJD2E catalytic domain, FDH-coupled NADH fluorescence (FDH is formaldehyde dehydrogenase); Potency, µM (series often up to 57.1 µM), hits mostly inhibitors; 230,000 tested, 1.6% active; active means well fitted inhibition curve with a large enough effect, not every such curve was filed as active; inconclusive means small, poorly fitted or top-dose-only effect, or another doubt; inactive means no such curve, though single readings can be large or run the other way; further: nearly all actives have a fitted effect of over 50% in size
G9a block: qHTS Assay for Inhibitors of Histone Lysine Methyltransferase G9a; Potency, µM (series often up to 102 µM), most hits filed as inhibitors; G9a H3K9 monomethylation, AlphaScreen, 2 h; 350,000 tested, 8.8% active; Histone-lysine N-methyltransferase EHMT2 (Homo sapiens), Q96KQ7; further: nearly all actives have a fitted effect of over 75% in size
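Quantitative HTS format: methyltransferase activity on a biotin-tagged H3K9 peptide is measured by AlphaScreen, using a rabbit anti-monomethyl-H3K9 antibody with streptavidin donor and anti-IgG acceptor beads. Final levels are 20 nM enzyme, 500 nM peptide, 20 uM SAM; 2 h RT.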
Hits are given with their value; 0 = inactive; ? = inconclusive; - = no result shown; [ ] = dose if it differs, or a comment. Most compounds without a hit are left out; they make up all but 13% or so of the library. Unless noted, the call rests on the fitted dose curve; in most records, active means well fitted curve in the direction sought with a large enough effect; inconclusive means small, poorly fitted or top-dose-only effect, or another doubt; inactive means no such curve, though single readings can be large; an effect the other way counts as inactive or inconclusive.

SMILES	Sfp PPTase inh	ALDH1A1 inh	miR-21 reporter	LMNA splice mod	KDM4E inh	G9a block
CCO/C=C1/C(=O)N(C)C(=O)c2cc(OC)ccc21	0	?	0	0	0	3.5µM
O=C(O)C1CCCC2CN3CCc4c([nH]c5ccccc45)C3C(O)C21 (stereo not drawn)	0	-	0	-	-	?
C[C@@H](C(=O)NCc1ccc(S(C)(=O)=O)cc1)[C@H]1C[C@]1(C)[C@H](NC(=O)OCc1ccccc1)c1ccccc1	0	6.3µM	0	0	0	?
COc1cccc(/C=C/C(=O)c2ccc(NS(=O)(=O)c3ccc(C)cc3)cc2)c1	0	0	0	?	0	2.5µM
N#CC1=C(N)SC(N)=C(C#N)C1c1cccc(Oc2ccccc2)c1	28µM	10µM	0	?	0	?
CC1Cc2ccccc2N1C(=S)Nc1cccc(S(=O)(=O)N(C)C)c1 (stereo not drawn)	0	?	0	?	0	40µM
CC(=O)Nc1sc2c(c1C(N)=O)CCCC2	0	0	0	0	0	0[12.7 µM]
COc1cccc(CNS(=O)(=O)c2ccc3c(c2)C(C)(C)C(=O)N3C)c1	0	-	0	-	-	0
CCCCCCCCCCOC(=O)Cn1c(COc2ccccc2OC)[n+](C)c2ccccc21	45µM	-	0	-	-	0
CCOC(=O)c1[nH]c2ccccc2c1NC(=S)Nc1cccc(C)c1C	?	?	0	0	?	45µM
O=C(c1ccc(-c2cccc(C(F)(F)F)c2)o1)N1CCN(c2ccccc2)CC1	-	-	-	-	-	3.55µM
CC1=C(C(=O)OC2CCCCC2)C(c2ccc(C)o2)C2=C(CC(C)(C)CC2=O)N1 (stereo not drawn)	?	?	0	0	?	0[12.7 µM]
CCCn1c(C)nc2c(NC3CCN(Cc4ccccc4)CC3)nc(C)nc21	0	0	-	-	0	-
COc1ccc(NC(=S)N(CCCN2CCOCC2)Cc2cn(C)c3ccccc23)cc1	0	0.562µM	0	?	0	?
O=C1C2C3CCC(CC3)C2C(=O)N1c1ccccc1 (stereo not drawn)	0	-	0	-	-	0[2.33 µM]
COc1cccc(N2C(=O)CC(N3CCN(C(=O)c4ccco4)CC3)C2=O)c1 (stereo not drawn)	0	?	0	0	0	?
Cc1cc(C)c2[nH]c(O)c(N=NC3=NC(=O)CS3)c2c1	0	-	0	-	0	-
CCCOc1ccc(C2C(C(=O)c3ccco3)=C(O)C(=O)N2CCN2CCOCC2)cc1OC (stereo not drawn)	0	?	0	0	0	?
O=C(c1sccc1-n1cccc1)N1CCCC1	0	?	0	0	0	?
COCCCn1c(SCC(=O)NCc2ccccc2)nc2c(sc3ccccc32)c1=O	-	-	0	0	-	0
CCOC(=O)C1CCN(C(=O)Cn2nc(CC)n3cccc3c2=O)CC1	0	-	0	-	-	0
Cc1cc(C)cc(C(=O)N(CCc2ccccc2)C2CC3CCC(C2)N3C)c1 (stereo not drawn)	0	-	0	-	-	-
COc1ccc(N2CCN(CCCNC(=O)c3cc4sccc4n3C)CC2)cc1	0	0	0	?	0	14µM
Cc1[nH]c(=O)[nH]c(=O)c1S(=O)(=O)Nc1cccc([N+](=O)[O-])c1C	0	-	0	-	-	0
CC(C)CC(=O)NC(=S)Nc1sc2c(c1C(N)=O)CCC2	0	1.4µM	0	?	0	0
SMILES	Sfp PPTase inh	ALDH1A1 inh	miR-21 reporter	LMNA splice mod	KDM4E inh	G9a block
CCN(CC)C(=O)COC(=O)C1CCN(S(=O)(=O)c2ccc3c(c2)OCCO3)CC1	-	-	-	-	-	0
CCN(C(=O)CSc1nc2ccccc2n1CC(=O)NCc1ccc(OC)cc1)c1ccccc1	-	-	0	?	-	0
O=C(Oc1ccccc1)c1ccccc1OS(=O)(=O)c1ccccc1	0	0	0	0	0	0
C=CCOC(=O)C1=C(C)N(C)C(=O)NC1c1cc2c(cc1Br)OCO2 (stereo not drawn)	0	?	0	0	0	0
CSc1ccc(/C=N/NC(=O)CNc2ccc3ccccc3c2)cc1	0	0	0	0	0	?
CCOC(=O)C1=C(COC(=O)/C=C/c2cc(OC)c(OC)c(OC)c2)NC(=O)NC1C (stereo not drawn)	0	-	0	-	-	-
O=C(NN=C1CCCCCCCCCCC1)c1cccc(S(=O)(=O)N2CCOCC2)c1	0	13µM	0	?	0	0
COc1ccc(N2C(=O)CC(N3CCN(C(=O)c4ccco4)CC3)C2=O)cc1 (stereo not drawn)	0	?	0	0	0	56µM
CCOC(=O)c1[nH]c2cc(OC)c(OC)cc2c1NC(=O)C(C)N1CCN(Cc2ccccc2)CC1 (stereo not drawn)	0	?	0	0	?	45µM
CCC(C)NCCCOc1ccc(C)cc1OC (stereo not drawn)	0	0	0	0	?	11µM
CC(=O)c1c(C)[nH]c(C(=O)OCC(=O)N(CC(C)C)C2CCS(=O)(=O)C2)c1C (stereo not drawn)	-	-	-	-	-	0
Cc1cccc(/C=C/C(=O)c2cc(Br)ccc(=O)c2O)c1	14.1µM	20µM	?	?	?	?
COc1cc(C=C2C(=O)c3ccccc3C2=O)cc(OC)c1	0	-	0	-	0	-
O=c1[nH]c(CSc2nnc(COc3ccccc3)n2-c2ccccc2)nc2ccccc12	?	18µM	0	?	0	4.5µM
COc1ccc(C2/C(=C(/O)c3ccc(C)cc3)C(=O)C(=O)N2c2ccccn2)cc1 (stereo not drawn)	0	-	0	-	-	45µM
COC(=O)[C@@H]1CC[C@H](C)[C@@H](c2ccc(C)cc2)N1C(=O)c1ccc(/C=N\OCC[C@@H]2C=C[C@H](OC(C)=O)[C@H](COC(C)=O)O2)cc1	0	0[13.5 µM]	-	-	-	-
CC(C)=CCC1C(=O)N(c2ccccc2)N(c2ccccc2)C1=O	0	-	-	?	-	?
Cc1onc(-c2ccccc2)c1C(=O)Nc1nnc(CC(C)C)s1	0	-	0	-	-	0
COc1ccccc1C(=O)N1CCC(N2CCN(c3ccccc3)CC2)CC1	0	-	0	-	?	35.5µM
O=C(O)c1ccc(Cl)c(S(=O)(=O)Nc2ccc3cn[nH]c3c2)c1	?	22µM	0	0	0	45µM
CCCNC(=O)OC[C@H]1O[C@@H](CCO/N=C2/C[C@@H](O)[C@@H](O)[C@@H]3[C@@H]4C(=O)N(CC)C(=O)[C@H]4CC[C@@H]23)C=C[C@@H]1Oc1ccc(OC)cc1	0	0[13.5 µM]	-	-	-	-
